Inconclusive results are not listed. For some assays here: Potency and affinity values are given separately. Active and inactive are the calls of the source. Unless noted, how the calls were made is not given here. Numbered stars: 1 amine (or outer) side, 2 acyl side, 3 side chain; on linkers, the order of the positions; unused ones are H or OH. Bridge positions count the residues as written; N and C are the ends. Square brackets hold non-standard residues; d marks the D form. Peptide text beside a SMILES is read from it. I, II: the chains in the order shown. Actinocin(9to1) = Cc1c2oc3c(C)ccc(C(=O)[*:1])c3nc-2c(C(=O)[*:2])c(N)c1=O; NMeV = CN[CH](C(=O)O)C(C)C; Sar = CNCC(=O)O
Legend:
[1] = molecular target: NAD(+) hydrolase SARM1 (Homo sapiens) (UniProt Q6SZW1); test: SARM1 TIR NADase inhibitors, cell lysate, NAD-Glo luminescence (AID 1508614;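 active means compound whose remaining NAD level is above about 45 nM, limit read from the data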); details: SAM-TIR HEK293T lysate NADase, at 1 µM, stronger effect = higher value
Chain of NAD(+) hydrolase SARM1 (Homo sapiens) (Q6SZW1 whole entry, looked up, the tested form may be a part): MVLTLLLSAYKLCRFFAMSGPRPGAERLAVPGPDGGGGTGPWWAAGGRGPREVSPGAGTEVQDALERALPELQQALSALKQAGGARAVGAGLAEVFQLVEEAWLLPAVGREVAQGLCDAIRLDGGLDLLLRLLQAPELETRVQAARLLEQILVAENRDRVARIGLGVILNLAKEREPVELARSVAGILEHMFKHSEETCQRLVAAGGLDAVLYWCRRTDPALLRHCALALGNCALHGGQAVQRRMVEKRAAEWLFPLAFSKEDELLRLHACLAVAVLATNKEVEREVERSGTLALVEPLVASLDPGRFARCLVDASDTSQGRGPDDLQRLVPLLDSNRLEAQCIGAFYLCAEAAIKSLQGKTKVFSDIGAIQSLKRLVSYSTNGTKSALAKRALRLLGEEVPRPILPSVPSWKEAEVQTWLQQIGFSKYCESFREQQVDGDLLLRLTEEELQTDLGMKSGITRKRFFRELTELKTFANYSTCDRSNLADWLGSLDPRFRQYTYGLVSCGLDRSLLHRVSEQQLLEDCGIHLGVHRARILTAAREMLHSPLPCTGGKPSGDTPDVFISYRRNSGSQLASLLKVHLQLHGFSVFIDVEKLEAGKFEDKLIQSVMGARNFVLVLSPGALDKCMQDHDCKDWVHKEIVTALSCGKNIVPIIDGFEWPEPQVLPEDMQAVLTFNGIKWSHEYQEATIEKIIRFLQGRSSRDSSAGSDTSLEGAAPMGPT

[2] = molecular target: Mitogen-activated protein kinase 7 (Homo sapiens) (UniProt Q13164); test: ERK5 transactivation activators in reporter cells, primary screen, cell-based, HTS (AID 1508626;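 active means luciferase signal above three times the same-plate solvent-only control wells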;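 further: luciferase driven by Gal4-ERK5 fusion binding five Gal4 sites before minimal TATA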); details: HeLa Gal4-ERK5 transactivation, 18 h, at 5 µM, stronger effect = higher value
Chain of Mitogen-activated protein kinase 7 (Homo sapiens) (Q13164 whole entry, looked up, the tested form may be a part): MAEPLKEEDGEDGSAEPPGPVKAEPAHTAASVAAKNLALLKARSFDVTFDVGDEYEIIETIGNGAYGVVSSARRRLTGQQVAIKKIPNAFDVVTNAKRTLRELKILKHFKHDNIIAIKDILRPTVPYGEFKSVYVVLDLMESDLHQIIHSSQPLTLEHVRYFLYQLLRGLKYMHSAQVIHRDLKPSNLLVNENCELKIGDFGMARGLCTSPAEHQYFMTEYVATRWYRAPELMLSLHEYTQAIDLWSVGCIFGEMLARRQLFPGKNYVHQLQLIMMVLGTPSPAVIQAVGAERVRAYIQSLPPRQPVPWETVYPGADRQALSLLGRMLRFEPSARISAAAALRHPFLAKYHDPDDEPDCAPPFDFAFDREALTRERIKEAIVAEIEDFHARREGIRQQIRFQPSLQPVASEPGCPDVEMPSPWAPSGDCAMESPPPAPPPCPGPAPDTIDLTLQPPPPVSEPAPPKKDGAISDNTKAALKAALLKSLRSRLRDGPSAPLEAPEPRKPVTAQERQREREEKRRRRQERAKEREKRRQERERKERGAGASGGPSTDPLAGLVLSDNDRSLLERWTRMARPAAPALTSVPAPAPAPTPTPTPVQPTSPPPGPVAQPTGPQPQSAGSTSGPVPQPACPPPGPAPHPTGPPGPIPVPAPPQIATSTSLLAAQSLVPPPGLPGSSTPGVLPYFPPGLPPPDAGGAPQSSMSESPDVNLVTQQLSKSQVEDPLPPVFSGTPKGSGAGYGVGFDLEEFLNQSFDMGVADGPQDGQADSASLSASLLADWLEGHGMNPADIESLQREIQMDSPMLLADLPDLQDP

[3] = SU-DIPG-VI glioma cell viability, MIPE4.0 library, CellTiter-Glo luminescence, qHTS (AID 1347066; cut-off not given, nearly all actives have AC50 up to about 30 µM;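 further: cells exposed to compound for 48 hours before readout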); details: CellTiter-Glo ATP luminescence
[4] = growth inhibition of DIPG glioma cells, dose response, cell-based, SU-DIPG-XIII, MIPE5.0, CellTiter-Glo, qHTS (AID 1347064; cut-off not given, nearly all actives have AC50 up to about 23 µM;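 on AC50: cells exposed to compound for 48 hours before the viability read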); details: SU-DIPG-XIII viability, CellTiter-Glo ATP luminescence
[5] = circadian clock period modulators, cell-based, LOPAC library, luminescence reporter (AID 2774); details: circadian reporter cells, at 7 µM, actives lie on both sides;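 further: values are relative to mean of DMSO wells on each plate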
[6] = system: Hepatitis C virus NS3 helicase; test: HCV NS3 helicase inhibitors, primary screen, biochemical, fluorescence polarization, LOPAC1280 library (AID 687035; in the data active means inhibition above about 37%); details: Purified HCV NS3 helicase, Cy5-dT15 ssDNA binding fluorescence polarization; stronger effect = higher value; concentration not given here
[7] = Cy5 fluorescence quenching or enhancement artefacts, artefact control for HCV NS3 helicase inhibitor project, biochemical, LOPAC1280 (AID 687037); details: Cy5-DNA-NS3h complex fluorescence interference counterscreen
[8] = phospholipid biosynthesis inhibitors in animal cells, primary screen, cell-based, LOPAC library, screen 4 (AID 1347384); details: phospholipid biosynthesis inhibition screen, at 10 µM
[9] = hESC survival regulators, cell-based (AID 493140); details: human embryonic stem cell survival screen; stronger effect = higher value;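 further: cells exposed to compounds for four days before counting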
[10] = polyglutamine-triggered caspase-3 activation inhibitors, cell-based (AID 1583); details: polyglutamine-induced caspase-3 activation, cell assay; stronger effect = higher value;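 tested at 10 µM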
[11] = suppressors of polyQ aggregation in yeast, 75Q-TubU reporter (AID 1593); details: Yeast 75Q polyglutamine aggregation reporter
[12] = rescue of polyQ-huntingtin neuronal dysfunction in worms, whole organism, C. elegans mechanosensory neurons, N-terminal huntingtin (AID 1599); details: touch response, stronger effect = higher value
[13] = inhibitors of mitochondrial cytochrome c release, biochemical, purified mitochondria (AID 1603); details: stronger effect = lower value;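 further: mouse liver mitochondria challenged with calcium chloride; signal normalized to the plate average as 100%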
[14] = growth inhibition of DIPG glioma cells, dose response, cell-based, SU-DIPG-XIII, MIPE4.0, CellTiter-Glo, qHTS (AID 1347061; cut-off not given, nearly all actives have AC50 up to about 37 µM;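 further: cells exposed to compound for 48 hours before readout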); details: SU-DIPG-XIII viability, CellTiter-Glo ATP luminescence
[15] = modifiers of HSF1 nuclear foci, imaging, Selleck Cancer Library (AID 1347162; in the data active means plate-normalised HSF1 focus index below about 0.46); details: human cells, at 10 µM; SSMD: measured here: HSF1 foci SSMD mean; cell count: measured here: cell number; plate-normalised HSF1 focus index: stronger effect = lower value
[16] = growth inhibition of DIPG glioma cells, dose response, cell-based, JHH-DIPG-1, MIPE4.0, CellTiter-Glo, qHTS (AID 1347062; cut-off not given, nearly all actives have AC50 up to about 27 µM); details: JHH-DIPG-1 viability, CellTiter-Glo ATP luminescence
[17] = growth inhibition of DIPG glioma cells, dose response, cell-based, SU-DIPG-IV, MIPE4.0, CellTiter-Glo, qHTS (AID 1347063; cut-off not given, nearly all actives have AC50 up to about 30 µM;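 further: compound exposure lasted 48 hours before the viability readout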); details: SU-DIPG-IV viability, CellTiter-Glo ATP luminescence
[18] = molecular target: ATP-dependent translocase ABCB1 (Homo sapiens) (UniProt P08183); test: MDR1 (ABCB1) efflux transporter inhibition, cell-based (AID 377; in the data active means fluorescence slope change above about 50%); details: MDR1-expressing cells, fluorescent substrate accumulation slope; stronger effect = higher value; concentration not given here
Chain of ATP-dependent translocase ABCB1 (Homo sapiens) (P08183 whole entry, looked up): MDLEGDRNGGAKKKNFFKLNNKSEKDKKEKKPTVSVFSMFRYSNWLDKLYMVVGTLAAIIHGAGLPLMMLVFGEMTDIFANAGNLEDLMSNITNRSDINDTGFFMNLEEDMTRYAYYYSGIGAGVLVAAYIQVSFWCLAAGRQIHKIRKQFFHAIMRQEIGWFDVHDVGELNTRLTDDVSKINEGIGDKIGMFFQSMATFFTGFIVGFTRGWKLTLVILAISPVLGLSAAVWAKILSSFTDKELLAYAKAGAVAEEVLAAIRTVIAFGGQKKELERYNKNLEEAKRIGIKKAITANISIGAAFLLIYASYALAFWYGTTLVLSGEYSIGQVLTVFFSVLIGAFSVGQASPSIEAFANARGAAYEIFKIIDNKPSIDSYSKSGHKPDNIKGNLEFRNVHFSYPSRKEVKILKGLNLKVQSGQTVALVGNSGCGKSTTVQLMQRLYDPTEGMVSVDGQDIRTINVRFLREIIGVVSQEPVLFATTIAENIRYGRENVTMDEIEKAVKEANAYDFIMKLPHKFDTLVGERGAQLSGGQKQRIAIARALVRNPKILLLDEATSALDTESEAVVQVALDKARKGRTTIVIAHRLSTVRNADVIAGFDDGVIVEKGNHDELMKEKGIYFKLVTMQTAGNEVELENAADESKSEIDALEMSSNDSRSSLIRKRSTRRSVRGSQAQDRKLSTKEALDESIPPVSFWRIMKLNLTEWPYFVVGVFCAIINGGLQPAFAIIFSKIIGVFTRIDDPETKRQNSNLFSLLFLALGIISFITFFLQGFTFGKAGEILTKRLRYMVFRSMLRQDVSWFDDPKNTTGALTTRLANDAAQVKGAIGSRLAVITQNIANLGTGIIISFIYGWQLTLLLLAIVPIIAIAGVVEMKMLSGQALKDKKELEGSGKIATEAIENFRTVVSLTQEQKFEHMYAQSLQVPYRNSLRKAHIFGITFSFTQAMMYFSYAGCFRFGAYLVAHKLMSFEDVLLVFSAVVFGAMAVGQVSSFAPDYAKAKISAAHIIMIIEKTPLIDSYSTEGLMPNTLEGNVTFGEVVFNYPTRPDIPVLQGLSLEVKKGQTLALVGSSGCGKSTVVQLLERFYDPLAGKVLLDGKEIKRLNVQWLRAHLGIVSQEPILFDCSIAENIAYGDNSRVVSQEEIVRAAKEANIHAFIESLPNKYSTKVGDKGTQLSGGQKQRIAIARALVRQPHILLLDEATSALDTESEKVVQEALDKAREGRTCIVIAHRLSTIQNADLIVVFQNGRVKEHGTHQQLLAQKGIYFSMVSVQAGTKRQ

[19] = differential killing of epithelial or mesenchymal cells, primary screen, imaging, PC-3E GFP, TEM4-18 mCherry, co-culture (AID 1345086;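 active means compounds killing one labelled cell type while sparing the other, by normalised counts and ratio limits, not self-fluorescent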;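 further: cells exposed to compound for 72 h before imaging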;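 on red/green cell ratio (normalised): normalised mesenchymal count divided by normalised epithelial count so high means epithelial killing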); details: imaging cell counts, at 1 µM

CN1[C@@H]2CC[C@H]1CC(OC(=O)C(CO)c1ccccc1)C2 (stereo partly drawn)
remaining NAD [1]: 10 nM (inactive)
luciferase signal [2]: 44 AU (inactive)

O=C(O)C[C@H](O)C[C@H](O)/C=C/c1c(C2CC2)nc2ccccc2c1-c1ccc(F)cc1
outcome [3]: inactive
remaining NAD [1]: 10 nM (inactive)

Nc1ccn([C@@H]2CS[C@H](CO)O2)c(=O)n1
outcome [4]: inactive
remaining NAD [1]: 10 nM (inactive)

CC(N)(Cc1ccc(O)c(O)c1)C(=O)O (stereo not drawn)
period change [5]: -0.1 h (inactive)
inhibition [6]: 0% (inactive)
fluorescence ratio (interference) [7]: 1 (inactive)
outcome [8]: inactive

CC(C)(C)NC(=O)[C@@H]1C[C@@H]2CCCC[C@@H]2CN1C[C@@H](O)[C@H](Cc1ccccc1)NC(=O)[C@H](CC(N)=O)NC(=O)c1ccc2ccccc2n1
survival [9]: 25.4 (inactive)

COc1cc(C[C@@H](CO)[C@H](CO)Cc2ccc(O)c(OC)c2)ccc1O
outcome [4]: inactive

CN1CCC[C@H]1c1cccnc1
inhibition [10]: -24.3%
score [11]: 1.39
rescue above control [12]: 3.58
cytochrome c release ratio [13]: 0.71
period change [5]: 0.09 h (inactive)
inhibition [6]: 0% (inactive)
fluorescence ratio (interference) [7]: 1 (inactive)
remaining NAD [1]: 10 nM (inactive)

Nc1nc(Cl)nc2c1ncn2[C@H]1C[C@H](O)[C@@H](CO)O1
outcome [14]: inactive
SSMD [15]: -4.5
cell count [15]: 6930
plate-normalised HSF1 focus index [15]: 0.776 (inactive)

CC1CNc2c(cccc2S(=O)(=O)N[C@@H](CCCN=C(N)N)C(=O)N2CC[C@@H](C)C[C@@H]2C(=O)O)C1 (stereo partly drawn)
outcome [4]: inactive
outcome [3]: inactive

CC(C)c1ccc2c(c1)c(SC(C)(C)C)c(CC(C)(C)C(=O)O)n2Cc1ccc(Cl)cc1
period change [5]: 0.025 h (inactive)
inhibition [6]: 0% (inactive)
fluorescence ratio (interference) [7]: 0.9 (inactive)
outcome [16]: inactive
outcome [8]: inactive

COC(=O)Nc1nc2ccc(C(=O)c3ccc(F)cc3)cc2[nH]1
outcome [14]: inactive
outcome [3]: inactive

O=C1C(c2c(O)[nH]c3ccccc23)=Nc2ccccc21
survival [9]: 88 (inactive)
outcome [16]: inactive
AC50 [17]: 13.2 µM (active)
outcome [3]: inactive

COc1cc(C)c(/C=C/C(C)=C/C=C/C(C)=C/C(=O)O)c(C)c1C
outcome [16]: inactive

c1ccc(-c2ccccn2)nc1
period change [5]: -0.19 h (inactive)
inhibition [6]: -3% (inactive)
fluorescence ratio (interference) [7]: 1 (inactive)
outcome [8]: inactive

CCC[C@@H]1C[C@@H](C(=O)N[C@H]([C@@H](C)O)[C@H]2O[C@H](SC)[C@H](O)[C@@H](O)C2O)N(C)C1 (stereo partly drawn)
fluorescence slope change [18]: 65% (active)

O=c1[nH]c2ccccc2c2ccccc12
period change [5]: 0.13 h (inactive)
inhibition [6]: -3% (inactive)
fluorescence ratio (interference) [7]: 1 (inactive)
outcome [8]: inactive

CC(C(O)c1ccc(O)cc1)N1CCC(Cc2ccccc2)CC1 (stereo not drawn)
fluorescence slope change [18]: 23.8% (inactive)
period change [5]: 0.3 h (inactive)
survival [9]: 3.25 (inactive)
inhibition [6]: -4% (inactive)
fluorescence ratio (interference) [7]: 0.9 (inactive)
outcome [8]: inactive

CCCc1nc(C(C)(C)O)c(C(=O)O)n1Cc1ccc(-c2ccccc2-c2nn[nH]n2)cc1
red/green cell ratio (normalised) ([19]; actives lie on both sides, counts scaled to control wells, 1 = unselective): 1.01 (inactive)
normalised cell number ([19]; measured here: epithelial PC-3E GFP cell survival): 1.21
normalised cell number ([19]; measured here: mesenchymal TEM4-18 mCherry cell survival): 1.22
outcome [16]: inactive
outcome [17]: inactive
outcome [4]: inactive
outcome [3]: inactive
remaining NAD [1]: 10 nM (inactive)

CO[C@H]1/C=C/O[C@@]2(C)Oc3c(C)c(O)c4c(O)c(c5c(c4c3C2=O)NC2(CCN(CC(C)C)CC2)N=5)=NC(=O)/C(C)=C\C=C\[C@H](C)[C@H](O)[C@@H](C)[C@@H](O)[C@@H](C)[C@H](OC(C)=O)[C@@H]1C
survival [9]: 5.5 (inactive)

Cc1c2oc3c(C)ccc(C(=O)NC4C(=O)NC(C(C)C)C(=O)N5CCCC5C(=O)N(C)CC(=O)N(C)C(C(C)C)C(=O)OC4C)c3nc-2c(C(=O)NC2C(=O)NC(C(C)C)C(=O)N3CCCC3C(=O)N(C)CC(=O)N(C)C(C(C)C)C(=O)OC2C)c(N)c1=O (stereo not drawn) (I: TVP[Sar][NMeV] / II: TVP[Sar][NMeV]; ester I:1-I:C, II:1-II:C; linker I:N-II:N via Actinocin(9to1); configuration not given here)
outcome [14]: inactive
outcome [16]: inactive
outcome [17]: inactive
AC50 [4]: 0.00362 µM (active)
outcome [3]: inactive

CCN(CC)C(=O)[C@]1(c2ccccc2)C[C@@H]1CN
remaining NAD [1]: 10 nM (inactive)
